Experimental data: PubChem BioAssay AID652197 (Broad Institute, 2013)
Several values for one entry are separate records, joined by “and”; a condition that tells them apart may be missing. Equal values may be shown once. About 500 (0.15%) of roughly 340,000 compounds were called active.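 How the source made its calls: active means mean replicate inhibition of at least 30%, or all replicates individually reaching that 30% level; inactive means mean below 30% and not every replicate reaching it.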 The sample as a whole holds a higher share of actives than the screen did.

Target: Endoplasmic reticulum aminopeptidase 1 (Homo sapiens) (UniProt Q9NZ08)
Sequence (Q9NZ08 whole entry, looked up): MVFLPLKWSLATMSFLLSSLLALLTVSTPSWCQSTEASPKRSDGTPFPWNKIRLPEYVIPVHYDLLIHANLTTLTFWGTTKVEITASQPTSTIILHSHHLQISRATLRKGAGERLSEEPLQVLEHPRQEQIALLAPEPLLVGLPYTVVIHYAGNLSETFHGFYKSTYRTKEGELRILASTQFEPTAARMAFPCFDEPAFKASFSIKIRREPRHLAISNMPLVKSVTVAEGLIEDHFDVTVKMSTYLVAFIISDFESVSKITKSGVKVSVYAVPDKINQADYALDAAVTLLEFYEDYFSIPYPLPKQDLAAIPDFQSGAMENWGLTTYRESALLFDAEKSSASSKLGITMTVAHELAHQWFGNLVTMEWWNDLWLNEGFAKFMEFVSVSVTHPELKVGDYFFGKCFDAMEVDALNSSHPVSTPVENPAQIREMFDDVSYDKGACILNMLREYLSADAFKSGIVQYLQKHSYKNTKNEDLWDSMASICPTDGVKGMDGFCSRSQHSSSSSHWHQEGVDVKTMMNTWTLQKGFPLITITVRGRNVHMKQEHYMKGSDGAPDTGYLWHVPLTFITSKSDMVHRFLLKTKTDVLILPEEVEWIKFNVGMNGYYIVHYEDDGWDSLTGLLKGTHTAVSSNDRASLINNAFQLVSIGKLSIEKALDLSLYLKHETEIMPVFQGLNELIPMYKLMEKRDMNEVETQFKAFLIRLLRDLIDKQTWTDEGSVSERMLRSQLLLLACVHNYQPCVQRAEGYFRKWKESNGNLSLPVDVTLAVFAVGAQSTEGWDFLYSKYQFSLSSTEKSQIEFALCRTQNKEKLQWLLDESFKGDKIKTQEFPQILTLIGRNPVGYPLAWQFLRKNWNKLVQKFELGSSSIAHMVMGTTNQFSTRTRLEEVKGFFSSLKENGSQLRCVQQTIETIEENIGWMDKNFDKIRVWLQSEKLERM
Assay: human ERAP1 aminopeptidase inhibitors, primary screen, biochemical, single point, plate reader (AID 652197);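 further: 0% = neutral control wells and 100% = L-leucinethiol positive control wells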
Settings: recombinant ERAP1, Leu-AMC fluorescence, 60 min; at 10.7 µM; stronger effect = higher value

inhibition, active:
Cc1c(C)c2c(OCC(=O)N[C@@H](C(=O)O)c3ccccc3)cc3c(c2oc1=O)CCC(C)(C)O3 31.7%
COc1ccc2c(c1)c(=Cc1ccc(N(C)C)cc1)c1cc(-c3ccccc3)[n+](C)n12 48.3%
Cn1c(=O)[nH]c(=O)c2c1[nH]c(=S)n2Cc1ccccc1 30.6%
CCCc1nc(-c2cc3cc(C)ccc3[nH]c2=O)no1 55.1%
Cc1ccc(CCCOC(=O)C[N+]2(C)CCCC2)cc1 106%

inhibition, inactive:
COc1ccccc1S(=O)(=O)N[C@@H]1CC[C@H](CC(=O)N2CCOCC2)O[C@@H]1CO -0.783%
COCCNC(=O)c1snc2ccc(Cl)cc12 -4.43%
CNC(=O)C[C@H]1CC[C@@H]2[C@H](COc3ccc(NC(=O)Nc4ccc(F)c(F)c4)cc3C(=O)N2C)O1 0.113%
Cc1ccc(S(=O)(=O)Nc2ccc3c(c2)C(=O)N([C@@H](C)CO)C[C@@H](C)[C@H](CN(C)C(=O)NC(C)C)OCCCC[C@H](C)O3)cc1 -4.09%
CN1C(=O)c2cc(NC(=O)C3CC3)ccc2OC[C@H]2O[C@H](CC(=O)O)CC[C@H]21 -5.19%
C[C@H]1CCCCO[C@H](CN(C)C(=O)NC2CCCCC2)[C@@H](C)CN([C@@H](C)CO)C(=O)c2cc(NC(=O)Nc3ccc4c(c3)OCO4)ccc2O1 -0.479%
O=C(CCN1CCCCC1)NCC[C@H]1CC[C@@H](NC(=O)C2CCOCC2)[C@H](CO)O1 3.14%
CC(C)NC(=O)N1CCCCN2[C@@H](CO)[C@@H](c3ccc(C#Cc4ccccc4)cc3)[C@@H]2C1 0.974%
CCCN1C[C@H](C)[C@@H](OC)CN(C)C(=O)c2ccc(NC(=O)c3cnccn3)cc2OC[C@H]1C 4.52%
O=C(C[C@H]1CC[C@H]2[C@@H](COC[C@H](O)CN2S(=O)(=O)c2cccc(F)c2)O1)NC1CCC1 -1.89%
COc1ccc(-c2ccc([C@@H]3[C@H](CN(C)S(C)(=O)=O)N[C@@H]3CO)cc2)cc1 -0.559%
O=C(O)C[C@@H]1C[C@@H]2c3cc(NC(=O)NC4CCCC4)ccc3O[C@@H]2[C@H](CO)O1 0.604%
COc1ccc(CC2c3cc(OC)c(OC)cc3CC[N+]2(C)CCC(=O)OCCCCCOC(=O)CC[N+]2(C)CCc3cc(OC)c(OC)cc3C2Cc2ccc(OC)c(OC)c2)cc1OC (configuration not stated) -5.26%
CC(=O)N(C)C[C@H]1[C@H](c2ccc(C3=CCCCC3)cc2)[C@H](CO)N1CC1CC1 2.34%
CC(C)NC(=O)N1[C@H](C(=O)N2CCc3ccccc3C2)[C@@H](CO)[C@@H]2Cn3c(cccc3=O)[C@@H]21 0.844%
CO[C@@H](CN(C)S(=O)(=O)c1ccccc1)[C@H](C)CN(Cc1ccccc1Cl)[C@H](C)CO -0.894%
Nc1nc2c(ncn2[C@@H]2O[C@H](C(=O)N[C@H](Cc3ccccc3)C(=O)NCC3CCCCC3)[C@@H](O)[C@H]2O)c(=O)[nH]1 2.44%
COC(=O)C[C@@H]1CC[C@H]2[C@H](COc3ccc(NC(=O)c4ccccc4F)cc3C(=O)N2C)O1 0.852%
O=C(C[C@@H]1C=C[C@H](NC(=O)CN2CCOCC2)[C@@H](CO)O1)NCc1cccc(F)c1 0.919%
CCC(=O)N(CCc1ccccc1)Cc1cc2cc(C)ccc2[nH]c1=O -2.61%
CNC[C@H]1Oc2cc(-c3ccc(OC)cc3)ccc2S(=O)(=O)N([C@H](C)CO)C[C@@H]1C -1.76%
O=C(OCC(=O)c1c[nH]c2ccccc12)c1cccc(O)c1 -0.958%
Cc1cc(=O)oc2c3c(cc(OCC(=O)N[C@H](C(=O)O)c4ccccc4)c12)OC(C)(C)CC3 15.5%
C[C@@H]1CN([C@H](C)CO)C(=O)c2cc(NS(=O)(=O)c3cn(C)cn3)ccc2O[C@@H](C)CCCCO[C@H]1CN(C)C 11.1%
CO[C@H]1CN(C)C(=O)c2ccc(NC(=O)c3ccc4c(c3)OCO4)cc2OC[C@@H](C)NC[C@@H]1C 0.503%
C[C@@H]1CN([C@@H](C)CO)C(=O)c2cc(C#CC3CCCCC3)cnc2O[C@H]1CN(C)C(=O)Cc1ccccn1 4.3%
CC(=O)N1Cc2cc(C(=O)NCc3cc(F)cc(F)c3)nc(-c3cccc(C4=CCCC4)c3)c2[C@@H]1CCO 3.25%
COc1ccc2sc(-c3ccc(N(C)C)cc3)c(C#CCO)c2c1 0.776%
COc1ccccc1S(=O)(=O)N[C@@H]1C=C[C@H](CC(=O)NCc2cccc(F)c2)O[C@H]1CO 0.371%
CNC(=O)C[C@@H]1CC[C@@H]2[C@H](COC[C@@H](O)CN2S(=O)(=O)c2ccccc2Cl)O1 0.052%
CN1CCCCC(NC(=O)C(C)(C)C)C1=O (configuration not stated) -3.81%
CCN(CC)CCn1cnc2c1c(=O)[nH]c(=O)n2Cc1ccccc1 -0.129%
CCCN1C[C@H](C)[C@@H](OC)CN(C)C(=O)c2ccc(NC(=O)C3CCOCC3)cc2OC[C@@H]1C -1.27%
CN1CCCc2nc(-c3ccccc3)ccc21 0.84%
CCCNC(=O)Nc1ccc2c(c1)OC[C@H](C)N(CCC(F)(F)F)C[C@H](C)[C@@H](OC)CN(C)C2=O 1.36%
CN(C)C(=O)c1cccc(-c2ccc([C@H]3[C@@H](CO)N4C(=O)CN(C(=O)C5CC5)C[C@@H]34)cc2)c1 0.435%
COc1ccc(C(=O)Nc2ccc3c(c2)C(=O)N(C)C[C@@H](OC)[C@H](C)CN(C(C)=O)[C@@H](C)CO3)cc1 2.42%
C[C@@H](NC(=O)C[C@H]1C[C@@H]2c3cc(NC(=O)C4CCC4)ccc3O[C@@H]2[C@@H](CO)O1)c1ccccc1 -1.46%
COc1ccccc1CN1[C@H](CO)[C@@H](c2ccccc2)C12CN(C(=O)c1cnccn1)C2 0.797%
N#C[C@@H]1[C@H](c2ccccc2-c2ccccc2F)[C@@H](CO)N1C(=O)C1CCOCC1 0.396%
O=S(=O)(c1ccc(F)cc1)N1CC[C@@H]2[C@@H](CO)Nc3ccc(-c4ccccc4F)cc3[C@@H]21 1%
O=C(N[C@H]1CC[C@@H](CCNS(=O)(=O)c2ccccc2)O[C@H]1CO)c1cccnc1 -2.04%
Cc1ccc(CNC(=O)COC(=O)C2CCC2)cc1 1.31%
O=C(Nc1ccccc1F)N1CC(=O)N2[C@@H](CO)[C@H](c3ccc(C#CC4CCCC4)cc3)[C@@H]2C1 -1.61%
O=C(Cc1ccccc1)N1CC[C@@H]2[C@H](CO)Nc3ccc(-c4ccccc4)cc3[C@@H]21 4.96%
CS(=O)(=O)Nc1ccc2c(c1)[C@H]1C[C@H](CC(=O)NC3CCCC3)O[C@@H](CO)[C@H]1O2 -1.31%
CO[C@@H]1CN(C)C(=O)c2cc(NC(=O)C3CCOCC3)ccc2OC[C@@H](C)NC[C@@H]1C 1.93%
Cc1c(C)c2c(OCC(=O)NCCCO)cc3c(c2oc1=O)CCC(C)(C)O3 1.62%
COc1cccc(NC(=O)N[C@H]2C=C[C@H](CC(=O)NCc3ccccn3)O[C@@H]2CO)c1 6.83%
CN(C)C(=O)C[C@@H]1C[C@H]2c3cc(NC(=O)Nc4ccccc4F)ccc3O[C@H]2[C@@H](CO)O1 -1.15%
COc1ccc(CN(C)C[C@H]2OCCCC[C@H](C)Oc3ccc(NS(=O)(=O)c4ccc(C)cc4)cc3C(=O)N([C@@H](C)CO)C[C@H]2C)cc1 0.631%
COc1cccc(S(=O)(=O)N2[C@@H]3CNC[C@H]2C3c2ccc(-c3ccccc3OC)cc2)c1 (some centres not stated) -1.91% and -0.285%
CCC(=O)N1[C@H](C(=O)NC2CCC2)[C@@H](CO)[C@@H]2Cn3c(cccc3=O)[C@@H]21 -1.13%
O=C(NCCCNCc1ccccc1)c1ccc(/C=N/O)nc1 4.32%
COc1ccc(CNC(=O)C[C@H]2C[C@@H]3c4cc(NC(=O)NC5CCCC5)ccc4O[C@@H]3[C@H](CO)O2)cc1 2.29%
COc1ccccc1S(=O)(=O)N1C[C@@H]2N[C@H](C1)C2c1ccc(-c2cccc(C)c2)cc1 (some centres not stated) 4.06% and 6.11%
C/C=C/c1ccc2c(c1)O[C@H](CN(C)Cc1cccc(F)c1)[C@H](C)CN([C@H](C)CO)S2(=O)=O 3.38%
C/C=C/c1ccc([C@H]2[C@@H](CO)N(C(=O)CN(C)C)C23CN(C(=O)C2CCCC2)C3)cc1 -0.32%
C[C@@H](NC(=O)C[C@H]1C=C[C@@H](NC(=O)CN2CCOCC2)[C@@H](CO)O1)c1ccccc1 9%
Cc1ccc(S(=O)(=O)Nc2ccc3c(c2)C(=O)N([C@@H](C)CO)C[C@@H](C)[C@H](CN(C)Cc2ccc(Cl)c(Cl)c2)OCCCC[C@@H](C)O3)cc1 0.461%
COc1ccc(CCNC(=O)COC(=O)c2cnc(Cl)c(Cl)c2)cc1 -0.478%
C[C@@H]1CN([C@H](C)CO)C(=O)Cc2cc(NC(=O)CCC(F)(F)F)ccc2O[C@@H]1CN(C)CC1CCCCC1 0.143%
